Holding throughout (experiment): yeast three-hybrid, YBZ-1, SC-Leu-His + 0.5 mM 3-AT, 4 days
What all share (details): tags: N-Gal4 AD-HA kept; label: inside an RPR1-promoter hybrid RNA with tandem MS2 sites; ssRNA

The target in one assay is PUM1 PUF domain R1-NWG (Homo sapiens, UniProt Q14671 828-1176, S863N;R864W;Q867G). The method in brief:
(§1)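 The interaction score is the log change in how often each variant appears, from input to selection. Frequencies came from PCR-amplified, Illumina-sequenced repeat regions of Pumilio-1 PUF domain libraries grown in strain YBZ-1 (LexA–MS2 coat fusion, HIS3 reporter) alongside matching RNA elements. Input plates were SC-Leu and selection plates were SC-Leu-His + 0.5 mM 3-AT, each for four days, and the log2 calculation used a pseudocount of 1 where a variant was absent.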

Another assay deals with T1, PUM1 PUF domain R6-MYG (Homo sapiens, UniProt Q14671 828-1176, N1043M;Q1047G).
T1 sequence: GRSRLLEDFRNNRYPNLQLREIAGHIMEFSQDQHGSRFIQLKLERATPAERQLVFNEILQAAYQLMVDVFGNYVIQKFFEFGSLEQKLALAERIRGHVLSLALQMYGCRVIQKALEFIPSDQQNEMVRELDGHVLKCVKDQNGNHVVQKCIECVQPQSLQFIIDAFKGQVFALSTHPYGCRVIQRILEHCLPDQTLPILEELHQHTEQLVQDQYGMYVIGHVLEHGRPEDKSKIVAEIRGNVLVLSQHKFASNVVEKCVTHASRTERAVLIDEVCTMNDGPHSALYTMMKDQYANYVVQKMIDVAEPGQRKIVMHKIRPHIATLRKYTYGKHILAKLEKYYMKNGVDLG
The method in brief: as §1

The target of another assay is PUM1 PUF domain R8-KFR (Homo sapiens, UniProt Q14671 828-1176, N1122K;Y1123F;Q1126R). The method in brief:
as §1

The next assay deals with PUM1 PUF domain R3-ASY (Homo sapiens, UniProt Q14671 828-1176, C935A;R936S;Q939Y). The method in brief:
as §1

The next assay has as its target T2, PUM1 PUF domain R6-RWS (Homo sapiens, UniProt Q14671 828-1176, N1043R;Y1044W;Q1047S).
T2 sequence: T1 sequence with M216R, Y217W, G220S
The method in brief:
as §1

A further assay deals with PUM1 PUF domain R4-VNT (Homo sapiens, UniProt Q14671 828-1176, N971V;H972N;Q975T). The method in brief:
as §1

The target in another assay is PUM1 PUF domain R5-RNI (Homo sapiens, UniProt Q14671 828-1176, C1007R;R1008N;Q1011I). The gist of the method: as §1
The next assay addresses PUM1 PUF domain R2-EWS (Homo sapiens, UniProt Q14671 828-1176, N899E;Y900W;Q903S). The gist of the method:
as §1

The next assay concerns the target PUM1 PUF domain R7-GCG (Homo sapiens, UniProt Q14671 828-1176, S1079G;N1080C;E1083G). The method in brief:
as §1

Residue numbers refer to the chain shown, from its start.

Chain of PUM1 PUF domain R4-VNT (Q14671 828-1176 N971V/H972N/Q975T): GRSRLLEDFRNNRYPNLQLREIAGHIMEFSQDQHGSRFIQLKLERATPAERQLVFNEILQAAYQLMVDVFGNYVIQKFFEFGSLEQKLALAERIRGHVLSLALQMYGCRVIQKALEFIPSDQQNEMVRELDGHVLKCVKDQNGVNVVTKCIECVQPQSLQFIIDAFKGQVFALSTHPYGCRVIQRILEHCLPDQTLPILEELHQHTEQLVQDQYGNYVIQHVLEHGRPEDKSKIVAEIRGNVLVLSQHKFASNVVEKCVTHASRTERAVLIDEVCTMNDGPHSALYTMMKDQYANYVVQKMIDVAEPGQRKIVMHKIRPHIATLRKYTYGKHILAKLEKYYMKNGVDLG
Chain of PUM1 PUF domain R7-GCG (Q14671 828-1176 S1079G/N1080C/E1083G): as the sequence (Q14671 828-1176 N971V/H972N/Q975T) above, with V144N, N145H, T148Q, S252G, N253C, E256G counted along it

As to “GGCUAGAACUAGUGGAUCCCCCGGCGCCCGGCGGCUCGAGCCCGGGUAAGUGUAAAUUGUCUGCAUGCCGCCGGGCGCCAUGCCUGCAGGUCGACUCUAGAAAACAUG”, the binding signal in the assay with PUM1 PUF domain R1-NWG was 5.42 log2 enrichment (interaction score).

As for “GGCUAGAACUAGUGGAUCCCCCGGCGCCCGGCGGCUCGAGCCCGGGUAAGUGUAAAUAGUCUGCAUGCCGCCGGGCGCCAUGCCUGCAGGUCGACUCUAGAAAACAUG”, the binding signal with PUM1 PUF domain R6-MYG is 4.1 log2 enrichment (interaction score); in the assay with PUM1 PUF domain R8-KFR it was 6.77 log2 enrichment (interaction score); in the assay with PUM1 PUF domain R3-ASY it was 2.58 log2 enrichment (interaction score); in the assay with PUM1 PUF domain R6-RWS, 6.05 log2 enrichment (interaction score). For “GGCUAGAACUAGUGGAUCCCCCGGCGCCCGGCGGCUCGAGCCCGGGUAAGUGUACAUAGUCUGCAUGCCGCCGGGCGCCAUGCCUGCAGGUCGACUCUAGAAAACAUG”, in the assay with PUM1 PUF domain R4-VNT, the binding signal is 0.69 log2 enrichment (interaction score).

Turning to “GGCUAGAACUAGUGGAUCCCCCGGCGCCCGGCGGCUCGAGCCCGGGUAAGUGUAUAUAGUCUGCAUGCCGCCGGGCGCCAUGCCUGCAGGUCGACUCUAGAAAACAUG”, the binding signal in the assay with PUM1 PUF domain R4-VNT was 2.54 log2 enrichment (interaction score).

Regarding “GGCUAGAACUAGUGGAUCCCCCGGCGCCCGGCGGCUCGAGCCCGGGUAAGUGUCAAUAGUCUGCAUGCCGCCGGGCGCCAUGCCUGCAGGUCGACUCUAGAAAACAUG”, the binding signal in the assay with PUM1 PUF domain R5-RNI was 3.78 log2 enrichment (interaction score). For the sequence “GGCUAGAACUAGUGGAUCCCCCGGCGCCCGGCGGCUCGAGCCCGGGUAAGUGUAAAAAGUCUGCAUGCCGCCGGGCGCCAUGCCUGCAGGUCGACUCUAGAAAACAUG”, the binding signal with PUM1 PUF domain R2-EWS was 6.34 log2 enrichment (interaction score). “GGCUAGAACUAGUGGAUCCCCCGGCGCCCGGCGGCUCGAGCCCGGGUAAGUGUAAAGAGUCUGCAUGCCGCCGGGCGCCAUGCCUGCAGGUCGACUCUAGAAAACAUG”: in the assay with PUM1 PUF domain R2-EWS, the binding signal is 4.8 log2 enrichment (interaction score). For “GGCUAGAACUAGUGGAUCCCCCGGCGCCCGGCGGCUCGAGCCCGGGUAAGUUUAAAUAGUCUGCAUGCCGCCGGGCGCCAUGCCUGCAGGUCGACUCUAGAAAACAUG”, in the assay with PUM1 PUF domain R7-GCG, the binding signal is 3.64 log2 enrichment (interaction score).

These data come from paper PMC8384837, “Expanding the binding specificity for RNA recognition by a PUF domain”.
